Source: PubChem BioAssay (Tox21)
Results filed as inconclusive are left out. Active and inactive are the calls of the source. Unless noted, calls come from the whole dose curve; as a rule, active = well fitted curve in the direction sought with a large enough effect in the repeat runs; inconclusive = weak or mixed curves; inactive = no such curve, though single readings can be large; an effect the other way counts as inactive or inconclusive. Positions of bridges follow the written chain, without caps; N, C: chain ends. Non-standard residues stand in square brackets, D forms with d. Residues, ends and D or L forms follow the SMILES beside them. hArg = N=C(N)NCCCC[C@H](N)C(=O)O; Mpa = O=C(O)CCS

Legend:
[1] = A CellTox Green Cytotoxicity Assay to monitor cytotoxicity in HepG2 cells - 16 hour (AID 1224876); note: nearly all actives have a fitted effect of over 45% in size
Outline: (§1)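 Cells and non-lytic dye reagent are dispensed together (600 HepG2 cells/well) and incubated 5 h before DMSO compound transfer. Kinetic fluorescence is then recorded in the same wells during 40 h at 37 C.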

[2] = qHTS RealTime-Glo MT Cell Viability Assay in HepG2 cells - 32 hour (AID 1224877); note: nearly all actives have a fitted effect of over 55% in size
Outline: (§2)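 Compound treatment began 5 h after plating HepG2 cells (600/well) with NanoLuc luciferase and prosubstrate. Plates stayed at 37 C for 40 h; luminescence was captured at six time points, 0 h through 40 h.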

[3] = A CellTox Green Cytotoxicity Assay to monitor cytotoxicity in HepG2 cells - 24 hour (AID 1224878); note: nearly all actives have a fitted effect of over 45% in size
Outline: as §1

[4] = A CellTox Green Cytotoxicity Assay to monitor cytotoxicity in HepG2 cells - 40 hour (AID 1224879); note: nearly all actives have a fitted effect of over 40% in size
Outline: as §1

[5] = qHTS RealTime-Glo MT Cell Viability Assay in HEK293 cells - 0 hour (AID 1224880); note: top concentration of the series differs between compounds; nearly all actives have a fitted effect of over 45% in size
Outline: (§3)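 Real-time viability in HEK293: signal arises when living cells convert a prosubstrate for NanoLuc in the medium, so luminescence tracks viable cell number. Compound (23 nL, DMSO) added 5 h post-seeding; kinetic reads at 0–40 h, 37 C.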

[6] = A CellTox Green Cytotoxicity Assay to monitor cytotoxicity in HEK293 cells - 32 hour (AID 1224881); note: nearly all actives have a fitted effect of over 40% in size
Outline: (§4)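 Cells (HEK293, 600/well) and dye reagent are dispensed together. After 5 h at 37 C, 23 nL compound is pinned in. Plates stay at 37 C for 40 h with fluorescence read at 0h, 8h, 16h, 24h, 32h and 40h.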

[7] = A CellTox Green Cytotoxicity Assay to monitor cytotoxicity in HepG2 cells - 0 hour (AID 1224882); note: nearly all actives have a fitted effect of over 35% in size
Outline: as §1

[8] = A CellTox Green Cytotoxicity Assay to monitor cytotoxicity in HepG2 cells - 32 hour (AID 1224883); note: nearly all actives have a fitted effect of over 50% in size
Outline: as §1

[9] = A CellTox Green Cytotoxicity Assay to monitor cytotoxicity in HEK293 cells - 8 hour (AID 1224884); note: nearly all actives have a fitted effect of over 35% in size
Outline: as §4

[10] = qHTS RealTime-Glo MT Cell Viability Assay in HepG2 cells - 16 hour (AID 1224885); note: nearly all actives have a fitted effect of over 50% in size
Outline: as §2

[11] = qHTS RealTime-Glo MT Cell Viability Assay in HEK293 cells - 24 hour (AID 1224886); note: top concentration of the series differs between compounds; nearly all actives have a fitted effect of over 50% in size
Outline: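 Quantitative high-throughput screen of the Tox21 10K library in HEK293: cells and RealTime-Glo reagents plated together, compound added at 5 h, luminescence monitored through 40 h at 37 C.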

[12] = qHTS RealTime-Glo MT Cell Viability Assay in HEK293 cells - 8 hour (AID 1224887); note: top concentration of the series differs between compounds; nearly all actives have a fitted effect of over 50% in size
Outline: as §3

[13] = A CellTox Green Cytotoxicity Assay to monitor cytotoxicity in HEK293 cells - 16 hour (AID 1224888); note: nearly all actives have a fitted effect of over 35% in size
Outline: as §4

[14] = qHTS RealTime-Glo MT Cell Viability Assay in HepG2 cells - 0 hour (AID 1224889); note: nearly all actives have a fitted effect of over 50% in size
Outline: as §2

[15] = A CellTox Green Cytotoxicity Assay to monitor cytotoxicity in HepG2 cells - 8 hour (AID 1224890); note: nearly all actives have a fitted effect of over 45% in size
Outline: as §1

[16] = qHTS assay to identify small molecule antagonists of the estrogen receptor alpha (ER-alpha) signaling pathway using the BG1 cell line in the presence of 0.1 nM 17-beta-estradiol - cell viability counter screen (AID 1259241); note: nearly all actives have a fitted effect of over 40% in size
Outline: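 The cell line endogenously expresses full-length ER-alpha and carries four EREs driving luciferase. Cells are cultured 5 days hormone-free, treated 22 hr with compounds and 0.1 nM estradiol, then viability is read by fluorescence.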

[17] = qHTS assay to identify small molecule antagonists of the androgen receptor (AR) signaling pathway using the MDA cell line in the presence of 0.5 nM R1881 - cell viability counter screen (AID 1259242); note: nearly all actives have a fitted effect of over 45% in size
Outline: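 Steps: plate MDA-kb2 cells, rest 5 hr at 37C without CO2; pin in compounds in DMSO; add R1881 to 0.5 nM final; incubate 16 hr; add CellTiter-Fluor, 30 min; read fluorescence.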

[18] = molecular target: Androgen receptor (Homo sapiens) (UniProt P10275); test: qHTS assay to identify small molecule antagonists of the androgen receptor (AR) signaling pathway using the MDA cell line in the presence of 0.5 nM R1881 (AID 1259243); note: nearly all actives have a fitted effect of over 50% in size
Androgen receptor (Homo sapiens), sequence (P10275 whole entry, looked up): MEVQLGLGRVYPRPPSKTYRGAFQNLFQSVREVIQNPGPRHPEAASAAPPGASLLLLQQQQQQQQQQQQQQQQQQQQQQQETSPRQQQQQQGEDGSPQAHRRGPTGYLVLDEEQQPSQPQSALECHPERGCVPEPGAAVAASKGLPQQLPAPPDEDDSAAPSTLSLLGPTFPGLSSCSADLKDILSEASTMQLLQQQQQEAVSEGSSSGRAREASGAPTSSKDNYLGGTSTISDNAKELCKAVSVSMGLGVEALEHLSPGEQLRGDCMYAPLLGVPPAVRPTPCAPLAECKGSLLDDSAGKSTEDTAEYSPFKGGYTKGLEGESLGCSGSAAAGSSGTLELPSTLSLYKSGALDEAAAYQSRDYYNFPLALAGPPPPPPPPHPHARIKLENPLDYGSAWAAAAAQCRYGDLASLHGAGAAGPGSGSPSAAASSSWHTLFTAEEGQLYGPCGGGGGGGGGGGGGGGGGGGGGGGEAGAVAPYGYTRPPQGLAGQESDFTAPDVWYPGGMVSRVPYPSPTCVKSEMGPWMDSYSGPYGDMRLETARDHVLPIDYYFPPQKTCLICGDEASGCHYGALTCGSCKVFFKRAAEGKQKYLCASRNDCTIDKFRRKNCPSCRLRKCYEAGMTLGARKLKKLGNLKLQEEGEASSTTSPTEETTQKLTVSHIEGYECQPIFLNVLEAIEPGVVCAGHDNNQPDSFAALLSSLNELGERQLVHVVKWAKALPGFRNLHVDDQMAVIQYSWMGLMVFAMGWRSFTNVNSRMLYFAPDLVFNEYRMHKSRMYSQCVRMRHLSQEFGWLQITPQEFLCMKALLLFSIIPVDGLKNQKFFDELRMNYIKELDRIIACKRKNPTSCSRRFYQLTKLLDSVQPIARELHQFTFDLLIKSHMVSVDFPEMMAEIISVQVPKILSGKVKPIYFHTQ
Outline: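 Stably transfected MDA-kb2 cells express luciferase from an MMTV promoter bearing both AR and GR response elements. Compounds plus 0.5 nM R1881 (final) were incubated 16 hr at 37C without CO2, then luminescence measured.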

[19] = molecular target: Estrogen receptor (Homo sapiens) (UniProt P03372); test: qHTS assay to identify small molecule antagonists of the estrogen receptor alpha (ER-alpha) signaling pathway using the BG1 cell line in the presence of 0.1 nM 17-beta-estradiol (AID 1259244); note: nearly all actives have a fitted effect of over 50% in size
Estrogen receptor (Homo sapiens), sequence (P03372 whole entry, looked up): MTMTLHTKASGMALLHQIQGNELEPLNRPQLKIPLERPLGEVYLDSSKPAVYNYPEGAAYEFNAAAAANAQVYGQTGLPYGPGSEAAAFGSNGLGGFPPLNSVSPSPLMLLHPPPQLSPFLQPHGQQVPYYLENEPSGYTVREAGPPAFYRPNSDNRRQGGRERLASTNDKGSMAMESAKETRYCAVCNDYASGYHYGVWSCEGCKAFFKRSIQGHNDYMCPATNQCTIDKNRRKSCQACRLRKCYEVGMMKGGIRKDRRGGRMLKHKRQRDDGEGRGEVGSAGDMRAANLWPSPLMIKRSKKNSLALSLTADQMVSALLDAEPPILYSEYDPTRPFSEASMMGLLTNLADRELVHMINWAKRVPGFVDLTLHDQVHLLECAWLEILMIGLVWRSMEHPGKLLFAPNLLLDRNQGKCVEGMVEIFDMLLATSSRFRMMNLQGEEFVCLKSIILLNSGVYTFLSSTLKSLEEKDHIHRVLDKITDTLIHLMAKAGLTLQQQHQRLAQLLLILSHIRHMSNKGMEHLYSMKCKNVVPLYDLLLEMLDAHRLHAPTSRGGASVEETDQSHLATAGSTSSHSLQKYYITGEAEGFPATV
Outline: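 Antagonist mode: compounds in DMSO are pinned onto VM7Luc4E2 reporter cells, 0.1 nM final 17beta-estradiol is added, and after 22 h at 37C luciferase luminescence is measured with ONE-Glo.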

[20] = qHTS assay to identify small molecule phospholipidosis (PLD) inducers (AID 1259344; active = well fitted curve in the direction sought with a large enough effect; an effect the other way counts as inactive or inconclusive)
Outline: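 After 4 h attachment on collagen I, HepG2 cells were dosed with compound alongside LipidTOX Red, kept 24 h at 37 C, fixed, and imaged for lamellar phospholipid pits.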
% is set by controls: 0 for no effect and ±100 for the full control effect.

CCCCC1CCC(O)CC1 (stereo not given)
inactive: Potency [1] | outcome [2] | Potency [3] | Potency [4] | Potency [5] | Potency [6] | Potency [7] | Potency [8] | Potency [9] | outcome [10] | Potency [11] | Potency [12] | Potency [13] | Potency [14] | Potency [15] | outcome [16] | outcome [17] | Potency [18]

CCCCCCCCCOC(=O)c1ccccc1C(=O)OCCCCCCCCC
inactive: Potency [1] | outcome [2] | Potency [3] | Potency [4] | Potency [5] | Potency [6] | Potency [7] | Potency [8] | Potency [9] | outcome [10] | Potency [11] | Potency [12] | Potency [13] | Potency [14] | Potency [15] | outcome [16] | outcome [17] | Potency [18]

O=C1CCC(=O)N1Cl
inactive: Potency [1] | outcome [2] | Potency [3] | Potency [4] | Potency [5] | Potency [6] | Potency [7] | Potency [8] | Potency [9] | outcome [10] | Potency [11] | Potency [12] | Potency [13] | Potency [14] | Potency [15] | outcome [16] | outcome [17] | outcome [19]

COc1ccc2c(c1)c1c3n2CCN(C)C3=NCC1
inactive: Potency [1] | outcome [2] | Potency [3] | Potency [4] | Potency [5] | Potency [6] | Potency [7] | Potency [8] | Potency [9] | outcome [10] | Potency [11] | Potency [12] | Potency [13] | Potency [14] | Potency [15] | outcome [16] | outcome [17] | outcome [19] | outcome [20]

N#Cc1ccccc1O
inactive: Potency [1] | outcome [2] | Potency [3] | Potency [4] | Potency [5] | Potency [6] | Potency [7] | Potency [8] | Potency [9] | outcome [10] | Potency [11] | Potency [12] | Potency [13] | Potency [14] | Potency [15] | outcome [16] | outcome [17]

CC(=O)C1C(=O)C=C(C)OC1=O (stereo not given)
inactive: Potency [1] | outcome [2] | Potency [3] | Potency [4] | Potency [5] | Potency [6] | Potency [7] | Potency [8] | Potency [9] | outcome [10] | Potency [11] | Potency [12] | Potency [13] | Potency [14] | Potency [15] | outcome [16] | outcome [17]

NC(=O)[C@@H]1CSSCCC(=O)N[C@@H](CCCCN=C(N)N)C(=O)NCC(=O)N[C@@H](CC(=O)O)C(=O)N[C@@H](Cc2c[nH]c3ccccc23)C(=O)N2CCC[C@H]2C(=O)N1 ([Mpa][hArg]GDWPC-NH2; disulfide 1-7)
inactive: Potency [1] | outcome [2] | Potency [3] | Potency [4] | Potency [5] | Potency [6] | Potency [7] | Potency [8] | Potency [9] | outcome [10] | Potency [11] | Potency [12] | Potency [13] | Potency [14] | Potency [15] | outcome [16] | outcome [17] | outcome [19] | outcome [20]

O=C(O)CNC(=O)CNC(=O)CNC(=O)CSC(=O)c1ccccc1
inactive: Potency [1] | outcome [2] | Potency [3] | Potency [4] | Potency [5] | Potency [6] | Potency [7] | Potency [8] | Potency [9] | outcome [10] | Potency [11] | Potency [12] | Potency [13] | Potency [14] | Potency [15] | outcome [16] | outcome [17] | outcome [19] | PLD induction [20] 1.13% [at 7.66 µM]

COc1ccc(CCO)cc1
inactive: Potency [1] | outcome [2] | Potency [3] | Potency [4] | Potency [5] | Potency [6] | Potency [7] | Potency [8] | Potency [9] | outcome [10] | Potency [11] | Potency [12] | Potency [13] | Potency [14] | Potency [15] | outcome [16] | outcome [17] | Potency [18]

CCO
inactive: Potency [1] | outcome [2] | Potency [3] | Potency [4] | Potency [5] | Potency [6] | Potency [7] | Potency [8] | Potency [9] | outcome [10] | Potency [11] | Potency [12] | Potency [13] | Potency [14] | Potency [15] | outcome [16] | outcome [17] | Potency [18]

O/N=C/C=N/O
inactive: Potency [1] | outcome [2] | Potency [3] | Potency [4] | Potency [5] | Potency [6] | Potency [7] | Potency [8] | Potency [9] | outcome [10] | Potency [11] | Potency [12] | Potency [13] | Potency [14] | Potency [15] | outcome [16]

CC(C)NC(=O)c1ccc(C=O)cc1
inactive: Potency [1] | outcome [2] | Potency [3] | Potency [4] | Potency [5] | Potency [6] | Potency [7] | Potency [8] | Potency [9] | outcome [10] | Potency [11] | Potency [12] | Potency [13] | Potency [14] | Potency [15] | outcome [16] | outcome [17] | Potency [18]

CC(=O)OCC(=O)Nc1cc(C#N)cc(NC(=O)COC(C)=O)c1Cl
inactive: Potency [1] | outcome [2] | Potency [3] | Potency [4] | Potency [5] | Potency [6] | Potency [7] | Potency [8] | Potency [9] | outcome [10] | Potency [11] | Potency [12] | Potency [13] | Potency [14] | Potency [15] | outcome [16] | outcome [17] | outcome [19] | PLD induction [20] -3.87% [at 7.66 µM]

CC(C)Cn1cnc2c1c(=O)n(C)c(=O)n2C
inactive: Potency [1] | outcome [2] | Potency [3] | Potency [4] | Potency [5] | Potency [6] | Potency [7] | Potency [8] | Potency [9] | outcome [10] | Potency [11] | Potency [12] | Potency [13] | Potency [14] | Potency [15] | outcome [16] | outcome [17] | outcome [19] | outcome [20]

CCCCOC(=O)[C@H](C)O
inactive: Potency [1] | outcome [2] | Potency [3] | Potency [4] | Potency [5] | Potency [6] | Potency [7] | Potency [8] | Potency [9] | outcome [10] | Potency [11] | Potency [12] | Potency [13] | Potency [14] | Potency [15] | outcome [16] | outcome [17]
